Test results published in PubChem BioAssay (EPA / NIEHS).
Values joined by “and” are separate entries in the source; they are usually repeats but may differ in a detail not shown here. Equal entries are not always repeated. Active and inactive are the calls of the source. The calls were made as follows: active = hit-call score of the fitted dose curve at least 0.9, where 1 is the maximum; inactive = score below 0.9.

What follows are compounds tested on Plasminogen activator inhibitor-1 (PAI1), SERPINE1 (gene 5054) (assay: BSK_BE3C_PAI1: BioMAP Diversity Plus: BE3C Assay for Plasminogen activator inhibitor-1 (PAI1) Biomarker Activity (AID 2283037)). Conditions: primary human bronchial epithelial cells; actives raise or lower the signal.
Protocol: BSK_BE3C is a cell-based, multiplexed-readout assay that uses bronchial epithelial cell, a human lung primary cell, with measurements taken at 24 hours after chemical dosing in a 96-well plate.BSK_BE3C_PAI1 is an assay component measured in the BSK_BE3C assay. It measures PAI-1 antibody related to regulation of gene expression using ELISA technology.Data from the assay component BSK_BE3C_PAI1 was analyzed into 1 assay endpoint. This assay endpoint, BSK_BE3C_PAI1, was analyzed with bidirectional fitting relative to DMSO as the negative control and baseline of activity. Using a type of binding reporter, gain or loss-of-signal activity can be used to understand changes in the signaling as they relate to the gene SERPINE1. Furthermore, this assay endpoint can be referred to as a primary readout, because this assay has produced multiple assay endpoints where this one serves a signaling function. To generalize the intended target to other relatable targets, this assay endpoint is annotated to the cytokine intended target family, where the subfamily is plasmogen activator inhibitor.
The levels of cell surface (or secreted, indicated by the prefix "s") biomarker endpoints were measured by ELISA. Overt cytotoxicity to cells in confluent adherent cultures (all systems other than the BT system) was assessed by measuring total protein levels using sulforhodamine B (SRB) staining in parallel cultures at the time of biomarker measurements, indicated as SRB endpoints. For proliferation assays for adherent cell types, individual cell types are cultured at sub-confluence and relative cell numbers quantified by SRB staining at time points optimized for each system (48 h: 3C and CASM3C systems; 72 h: BT and HDF3CGF systems; 96 h: SAg system). SRB was performed by staining cells with 0.1% SRB after fixation with 10% TCA and reading wells at 560 nm.Viability and proliferation of PBMC (T cells) was quantified by Alamar Blue reduction for the SAg and BT systems. For PBMC viability (referred to as PBMC Cytotoxicity within the assay endpoint names), cells were plated (75,000/well in a 96-well plate) and then chemical samples added for 1 h before addition of activators, SEB and TSST-1 (20 ng/mL final concentration each). Cells were incubated for 90 h. Then, Alamar Blue (20 uL/well) (Invitrogen, Cat DAL1100) was added for 6 h, and the plates were read with a fluorescence microplate reader at 546/580 nm (excitation/emission). For PBMC proliferation, cells were plated and activated as above but incubated for only 16 h prior to addition of Alamar Blue. Plates were read after 6 h.

SMILES	outcome	AC50
CCCSP(=O)(OCC)SCCC	inactive	–
CCOP(=O)(SC(C)CC)N1CCSC1=O (stereo not given)	inactive	–
CCc1cccc(C)c1N(C(=O)CCl)C(C)COC (stereo not given)	inactive	–
CC(=NC#N)N(C)Cc1ccc(Cl)nc1	inactive	–
CSc1nc(NC(C)C)nc(NC(C)C)n1	inactive	–
CSC1=N[C@@](C)(c2ccccc2)C(=O)N1Nc1ccccc1	inactive	–
COP(=O)(OC)C(O)C(Cl)(Cl)Cl (stereo not given)	inactive	–
CC1=NNC(=O)N(/N=C/c2cccnc2)C1	inactive	–
CNc1cnn(-c2cccc(C(F)(F)F)c2)c(=O)c1Cl	inactive	–
CCCCOC(=O)[C@@H](C)Oc1ccc(Oc2ccc(C#N)cc2F)cc1	inactive	–
Nc1c(Cl)cc([N+](=O)[O-])cc1Cl	inactive	–
CCOC(=O)CC(SP(=O)(OC)OC)C(=O)OCC (stereo not given)	inactive	–
CCOP(=S)(OCC)OC(Cl)C(Cl)(Cl)Cl (stereo not given)	inactive	–
CCOP(=S)(OCC)Oc1cc(C)nc(C(C)C)n1	inactive	–
CCc1cccc(CC)c1N(COC)C(=O)CCl	inactive	–
COc1cc(OC)nc(Sc2cccc(Cl)c2C(=O)O)n1	inactive	–
CCOP(=S)(OCC)Oc1ccc([N+](=O)[O-])cc1	inactive	–
COP(=O)(NC(C)=O)SC (stereo not given)	inactive	–
CON=C(C(=O)OC)c1ccccc1CON=C(C)c1cccc(C(F)(F)F)c1	–	8.79 µM (active)
Cc1ccn2nc(S(=O)(=O)Nc3c(F)cccc3F)nc2n1	inactive	–

SMILES	outcome	AC50
Cc1cc(C2CC2)nc(Nc2ccccc2)n1	inactive	–
C[N+]1(C)CCCCC1	inactive	–
CCC(=NOC/C=C/Cl)C1=C(O)CC(C2CCOCC2)CC1=O (stereo not given)	inactive	–
C#CCC1=C(C)C(OC(=O)C2C(C=C(C)C)C2(C)C)CC1=O (stereo not given)	inactive	–
CCc1cnc(C2=NC(C)(C(C)C)C(=O)N2)c(C(=O)O)c1 (stereo not given)	inactive	–
CCOP(=S)(OCC)SCCSCC	inactive	–
CNC(=O)ON=C(C)SC	inactive	–
CC(C)[C@H](C(=O)O[C@H](C#N)c1cccc(Oc2ccccc2)c1)c1ccc(Cl)cc1	inactive	–
CCC(=O)Nc1ccc(Cl)c(Cl)c1	inactive	–
CC[C@H](C)[C@H]1O[C@]2(C=C[C@@H]1C)C[C@@H]1C[C@@H](C/C=C(\C)[C@@H](O[C@H]3C[C@H](OC)[C@@H](O[C@H]4C[C@H](OC)[C@@H](NC)[C@H](C)O4)[C@H](C)O3)[C@@H](C)/C=C/C=C3\CO[C@@H]4[C@H](O)C(C)=C[C@@H](C(=O)O1)[C@]34O)O2	–	6.98 µM (active)
CCCCSP(=O)(SCCCC)SCCCC	inactive	–
COP(=O)(OC)OC(Br)C(Cl)(Cl)Br (stereo not given)	–	27.9 µM (active)
CCCOc1nn(C(=O)NS(=O)(=O)c2ccccc2C(=O)OC)c(=O)n1C	inactive	–
FC(F)C(F)(F)OCC(Cn1cncn1)c1ccc(Cl)cc1Cl (stereo not given)	inactive	–
C#CC(C)(C)NC(=O)c1cc(Cl)cc(Cl)c1	inactive	–
CN1COCN(Cc2cnc(Cl)s2)C1=N[N+](=O)[O-]	inactive	–
CN(C)C(=O)Nc1cccc(C(F)(F)F)c1	inactive	–
CC(COc1ccc(Oc2ccccc2)cc1)Oc1ccccn1 (stereo not given)	inactive	–
CC(C)N(C(=O)SCC(Cl)=C(Cl)Cl)C(C)C	inactive	–
O=[N+]([O-])c1cc(C(F)(F)F)c(Cl)c([N+](=O)[O-])c1Nc1ncc(C(F)(F)F)cc1Cl	–	7.78 µM (active) and 8.98 µM (active)
